Assay results reported in PubChem BioAssay AID861 (The Scripps Research Institute Molecular Screening Center, 2007).
The whole screen tested about 200,000 compounds, of which about 360 (0.18%) were called active. The full list was thinned out, with actives kept by preference. Unmarked numbers belong to inactive results. No stated cut-off is given here; in the data, active means inhibition above about 25%; inactive means the rest.

molecular target: Toll-like receptor 4 (Homo sapiens) + Myeloid differentiation primary response protein MyD88 (Homo sapiens) (UniProt O00206+Q99836); assay: inhibitors of TLR4-MyD88 association in cells, primary screen, cell-based, HeLa CL3-4, BLA complementation, FRET ratio (AID 861); settings: HeLa CL3-4 TLR4/MyD88 BLA complementation, at 8.4 µM, stronger effect = higher value;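 further: 0% = vehicle and 100% = reference inhibitor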
Sequence (O00206 whole entry, looked up): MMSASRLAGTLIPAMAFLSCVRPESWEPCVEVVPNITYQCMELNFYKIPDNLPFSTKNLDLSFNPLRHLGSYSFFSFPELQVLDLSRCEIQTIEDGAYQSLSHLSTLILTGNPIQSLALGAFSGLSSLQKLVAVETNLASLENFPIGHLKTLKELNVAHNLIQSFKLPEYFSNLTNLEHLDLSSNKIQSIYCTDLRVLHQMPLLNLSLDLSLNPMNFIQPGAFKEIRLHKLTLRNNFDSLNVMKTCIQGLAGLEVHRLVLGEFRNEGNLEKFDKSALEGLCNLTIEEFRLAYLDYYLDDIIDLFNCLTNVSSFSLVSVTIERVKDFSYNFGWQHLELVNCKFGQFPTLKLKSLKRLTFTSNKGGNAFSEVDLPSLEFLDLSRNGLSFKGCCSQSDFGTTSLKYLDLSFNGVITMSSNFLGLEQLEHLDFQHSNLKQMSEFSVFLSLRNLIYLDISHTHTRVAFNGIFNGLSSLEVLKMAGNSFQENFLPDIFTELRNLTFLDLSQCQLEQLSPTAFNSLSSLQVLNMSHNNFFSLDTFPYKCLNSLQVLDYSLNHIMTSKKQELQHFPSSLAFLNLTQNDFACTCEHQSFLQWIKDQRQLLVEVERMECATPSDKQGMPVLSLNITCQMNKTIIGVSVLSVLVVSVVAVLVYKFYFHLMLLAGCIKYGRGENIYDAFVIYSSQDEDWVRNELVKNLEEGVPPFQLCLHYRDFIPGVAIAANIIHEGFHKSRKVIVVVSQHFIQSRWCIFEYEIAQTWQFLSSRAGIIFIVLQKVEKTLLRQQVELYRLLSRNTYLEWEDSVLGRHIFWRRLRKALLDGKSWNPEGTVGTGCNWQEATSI
Sequence (Q99836 whole entry, looked up): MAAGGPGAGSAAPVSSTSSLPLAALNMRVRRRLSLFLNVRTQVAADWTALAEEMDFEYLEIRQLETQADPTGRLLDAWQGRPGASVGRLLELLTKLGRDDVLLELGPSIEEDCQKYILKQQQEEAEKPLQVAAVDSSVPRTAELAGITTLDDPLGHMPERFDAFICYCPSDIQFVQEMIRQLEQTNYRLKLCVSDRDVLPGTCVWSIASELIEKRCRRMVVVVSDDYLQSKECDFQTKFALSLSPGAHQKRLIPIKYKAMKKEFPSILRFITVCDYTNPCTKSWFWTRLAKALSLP

SMILES	inhibition
COc1ccc(C2Nc3ccccc3C(=O)N2c2ccc(Cl)cc2)cc1Cn1cc([N+](=O)[O-])cn1 (stereo not given)	-3.28%
O=C(Nc1ccccc1Cl)/C(Cl)=C(\Cl)S(=O)c1ccccc1 (stereo not given)	27% (active)
CNc1nc(Nc2ccc(C)c(Cl)c2)nc(N)c1[N+](=O)[O-]	-5.76%
O=C(NCc1ccco1)c1ccc(NS(=O)(=O)c2cccc([N+](=O)[O-])c2)cc1	11.7%
CCN(CC)CCn1c(/N=C/c2cc(Br)ccc2O)nc2ccccc21	7.14%
COc1ccc(-c2[nH]ncc2/C=N/NC(=O)c2cc(Br)ccc2O)c(OC)c1	-5.73%
O=C(NC1CC1)C1CCCN(C(=O)NC2CCCCC2)C1 (stereo not given)	5.9%
CCCNC(=S)N1CCCC(c2nc3ccccc3[nH]2)C1 (stereo not given)	-4.57%
CC1CCN(C(=S)c2cccc(O)c2)CC1	-6.27%
O=c1cnnc(Nc2ccccc2F)[nH]1	6.52%
COc1cc(OC)cc(-c2nnc(N(C)C(=O)c3ccncc3)s2)c1	11.3%
Cc1ccc(NC(=O)c2cc([N+](=O)[O-])ccc2Cl)c(O)c1	-13.5%
CC1CCN(C(=O)c2ccc(CSc3ccc(Cl)cc3)cc2)CC1	2.08%
CS(=O)(=O)N(Cc1ccccc1Cl)c1ccc(C(=O)NCc2cccnc2)cc1	-15.2%
O=C1c2cccc3c([N+](=O)[O-])ccc(c23)C(=O)N1CC1CCCO1 (stereo not given)	84.1% (active)
COc1ccc2cc(CCl)c(Cl)nc2c1	2.67%
CCC1C(=O)c2ccccc2N(C)C1=O (stereo not given)	3.79%
O=C(NCCc1ccc(F)cc1)c1n[nH]c2ccccc12	-4.67%
CCCCCCn1c(CN2CCCCC2)nc2c1c(=O)n(C)c(=O)n2C	3.83%
Cc1ccccc1-n1cc(CNC(=O)CC2C(=O)NCCN2C/C=C/c2ccccc2)cn1 (stereo not given)	-13.3%

SMILES	inhibition
O=C(c1ccc2ccccc2n1)N1CCN(c2ccccc2Cl)CC1	-7.41%
COC(CNC(=O)Cn1ncc2ccsc2c1=O)OC	-15.6%
CCC(=O)NC(=Nc1nc2ccccc2s1)NC(=O)CC	-5.21%
COc1ccc(/C=C2/C(=O)OCc3cc(OC)c(OC)cc32)c(OC)c1	-8.99%
COc1cc(C(=S)NCc2ccccc2)cc(Br)c1O	-2.71%
O=C(NCC1CCCO1)C1CCN(C2CCN(C(=O)C3CCCCC3)CC2)CC1 (stereo not given)	-1.44%
Cc1cccc(C)c1N1CCN(S(=O)(=O)N2CCCCC2)CC1	-5.18%
COc1cc(OC)c(C(=O)Nc2ccccc2-c2ccccc2)cc1OC	-14%
O=C(Nc1ccccc1)O/N=C1\CCCCC1c1ccc([N+](=O)[O-])cc1[N+](=O)[O-] (stereo not given)	5.14%
COc1ccccc1-c1nc(SC)n[nH]1	-2.94%
CCOc1ccc(-n2cnnn2)cc1S(=O)(=O)N1CCC(C)CC1C (stereo not given)	-2.33%
Nc1nc(SCC(=O)NCCN2CCOCC2)nc2sc3c(c12)CCC3	4.71%
O=C(/C=C/c1ccccc1)c1ccoc1	4.74%
O=C(/C=C/c1ccc(F)cc1)Nc1cccc(S(=O)(=O)Nc2cccc(C(F)(F)F)c2)c1	-0.34%
COCCNC(=O)NC(=O)COC(=O)C1(c2ccc(Cl)cc2)CC1	1.43%
COc1cc(NC(=O)COC(=O)c2cnc(C)cn2)c(C)cc1[N+](=O)[O-]	0.72%
O=C(NCc1ccc2c(c1)OCO2)c1ccc2c(c1)C(=O)N(CC1CCCO1)C2=O (stereo not given)	16.9%
Cc1nc2ccccc2n1CC(=O)N/N=C/c1cccs1	-1.34%
Cc1ccc(NC(=O)c2ccccn2)cc1S(=O)(=O)N1CCOCC1	-12.9%
O=C(CO/N=C/c1ccccc1OC(F)F)NC1CCCC1	16.4%

SMILES	inhibition
CC1CCN(c2ccc([N+](=O)[O-])cc2C(N)=O)CC1	12.4%
CCc1cccc(CC)c1NC(=O)COc1ccccc1C(=O)c1cc(C#N)c(=O)n(C2CCCCC2)c1	-16.2%
CC(=O)c1c(C)[nH]c(C(=O)OCC(=O)Nc2sc3c(c2C#N)CCCC3)c1C	-2.59%
CCOc1ccc(C(C)=O)cc1COC(=O)c1cnc(Cl)c(Cl)c1	15.1%
CCOC(=O)c1sc(NC(=O)CSc2nc(O)c(Cc3ccccc3)c(=O)[nH]2)nc1C	1.47%
Cc1nc(Cl)c2oc3ccccc3c2n1	35.2% (active)
CSCCC(NS(=O)(=O)c1ccc2c(c1)oc(=O)n2C)C(=O)NC1CCCc2ccccc21 (stereo not given)	7.47%
O=[N+]([O-])c1ccc(N2CCN(CC(O)COc3ccccc3)CC2)cc1 (stereo not given)	5.02%
CCN(CC)c1ccc2cc(C(=O)O)c(=O)oc2c1	2.27%
O=C(CSc1nnc(Nc2ccccc2)s1)Nc1cccnc1Cl	-6.41%
O=c1c2cc3c(=O)n(CC4CCCO4)c(=O)c3cc2c(=O)n1CC1CCCO1 (stereo not given)	0.88%
CCN(CC)S(=O)(=O)c1cc([N+](=O)[O-])ccc1N=Nc1c(O)n(C)c2ccccc12	6.59%
COc1cccc(NCCC(=O)c2cccc([N+](=O)[O-])c2)c1	9.38%
O=C(COC(=O)c1cc(-c2cccs2)nn1-c1ccccc1)Nc1cc([N+](=O)[O-])ccc1Cl	7.72%
O=C(Nc1nnc(-c2ccco2)o1)c1ccc(S(=O)(=O)N2CCOCC2)cc1	9.33%
CC(C)(C)C(=O)c1cnc(Nc2ccccc2)s1	-8.48%
O=C(Cc1ccccc1)NCc1ccc(F)cc1	-9.59%
COC(=O)/C(=C1\Oc2ccc(C(C)(C)C)cc2S1)C(F)(F)F	6.06%
C=CCN(CC=C)CCOc1ccccc1[N+](=O)[O-]	9.15%
Cc1cc(F)ccc1S(=O)(=O)N1CCCOC1CNC(=O)C(=O)NCCC1=CCCCC1 (stereo not given)	-6.72%
